Assay results published in PubChem BioAssay AID1159580 (chemical genetic matrix, 2015).
Values joined by “and” are separate entries in the source; they are usually repeats but may differ in a detail not shown here. Equal entries are not always repeated. Out of some 5,500 compounds screened, about 2,000 (36%) were called active. Roughly 18% stayed inconclusive and do not appear here. Rule as the data show it: active = normalized growth mostly below about 0.91 (no sharp cut-off); inconclusive = no clear call, values can overlap the other calls; inactive = mostly above about 0.92. This is one part of the list. Where a structure was tested more than once in an assay, its records may differ in their call.

Experiment: chemical genetic growth profiling, strain panel (AID 1159580);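 also: tested at 20 µM; growth read once vehicle control cultures reached saturation at 30 °C; 1 = growth at the plate median or of vehicle wells; lower values mean less growth of the strain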
Settings: growth OD

Measured: normalized growth

Cc1cc2c(C(C)C)c(O)c(O)c(C=O)c2c(O)c1-c1c(C)cc2c(C(C)C)c(O)c(O)c(C=O)c2c1O
0.679 (active) and 0.959 (inactive): S. cerevisiae deletion strains, locus YNR052C, strain pop2, stronger effect = lower value
0.664 (active) and 0.912 (inactive): S. cerevisiae deletion strains, locus YOR184W, strain ser1, stronger effect = lower value
0.824 (active) and 0.908 (inactive): S. cerevisiae deletion strains, locus YMR125W, strain sto1, stronger effect = lower value
active: S. cerevisiae deletion strains, locus YKL009W, strain mrt4, stronger effect = lower value 1.52 [resistant] | S. cerevisiae deletion strains, locus YKL085W, strain MDH1 (second series), stronger effect = lower value 1.08 [resistant] and 1.1 [resistant] | S. cerevisiae deletion strains, locus YKL085W, strain MDH1, stronger effect = lower value 1.08 [resistant] and 1.1 [resistant] | S. cerevisiae deletion strains, locus YKL160W, strain elf1, stronger effect = lower value 0.832 and 0.809 | S. cerevisiae deletion strains, locus YKL190W, strain CNB1, stronger effect = lower value 0.663 and 0.868 | S. cerevisiae deletion strains, locus YKR001C, strain vps1, stronger effect = lower value 0.486 and 0.887 | S. cerevisiae deletion strains, locus YLL001W, strain dnm1, stronger effect = lower value 0.724 and 0.801 | S. cerevisiae deletion strains, locus YLL026W, stronger effect = lower value 0.904 and 0.838 | S. cerevisiae deletion strains, locus YLR027C, strain aat2, stronger effect = lower value 0.78 and 0.81 | S. cerevisiae deletion strains, locus YLR058C, strain SHM2, stronger effect = lower value 0.685 and 0.764 | S. cerevisiae deletion strains, locus YLR221C, strain rsa3, stronger effect = lower value 0.751 and 0.818 | S. cerevisiae deletion strains, locus YLR258W, strain gsy2, stronger effect = lower value 0.855 and 0.839 | S. cerevisiae deletion strains, locus YLR262C, strain YPT6 (second series), stronger effect = lower value 0.216 and 0.179 | S. cerevisiae deletion strains, locus YLR268W, strain sec22, stronger effect = lower value 0.599 and 0.847 | S. cerevisiae deletion strains, locus YLR320W, strain mms22, stronger effect = lower value 0.684 and 0.651 | S. cerevisiae deletion strains, locus YLR330W, strain CHS5, stronger effect = lower value 0.675 and 0.883 | S. cerevisiae deletion strains, locus YLR342W, strain FKS1, stronger effect = lower value 0.675 and 0.786 | S. cerevisiae deletion strains, locus YLR357W, strain rsc2, stronger effect = lower value 0.649 and 0.719 | S. cerevisiae deletion strains, locus YLR370C, strain arc18, stronger effect = lower value 0.687 and 0.765 | S. cerevisiae deletion strains, locus YLR384C, strain iki3, stronger effect = lower value 0.809 and 0.889 | S. cerevisiae deletion strains, locus YML016C, strain PPZ1, stronger effect = lower value 0.73 and 0.831 | S. cerevisiae deletion strains, locus YML120C, strain ndi1, stronger effect = lower value 0.721 and 0.719 | S. cerevisiae deletion strains, locus YMR058W, strain fet3, stronger effect = lower value 0.101 and 0.125 | S. cerevisiae deletion strains, locus YMR205C, strain PFK2, stronger effect = lower value 0.63 and 0.655 | S. cerevisiae deletion strains, locus YMR223W, strain ubp8, stronger effect = lower value 0.796 and 0.898 | S. cerevisiae deletion strains, locus YMR231W, strain pep5, stronger effect = lower value 0.434 and 0.295 | S. cerevisiae deletion strains, locus YNL067W, strain RPL9B, stronger effect = lower value 0.773 and 0.808 | S. cerevisiae deletion strains, locus YNL071W, strain lat1, stronger effect = lower value 0.86 and 0.835 | S. cerevisiae deletion strains, locus YNL153C, strain GIM3, stronger effect = lower value 0.742 and 0.767 | S. cerevisiae deletion strains, locus YNL209W, strain ssb2, stronger effect = lower value 0.527 and 0.542 | S. cerevisiae deletion strains, locus YNL233W, strain BNI4, stronger effect = lower value 0.796 and 0.835 | S. cerevisiae deletion strains, locus YNL322C, strain KRE1 (second series), stronger effect = lower value 0.875 and 0.9 | S. cerevisiae deletion strains, locus YNL322C, strain KRE1, stronger effect = lower value 0.832 | S. cerevisiae deletion strains, locus YNR049C, strain mso1, stronger effect = lower value 0.854 and 0.889 | S. cerevisiae deletion strains, locus YOL006C, strain TOP1, stronger effect = lower value 0.436 | S. cerevisiae deletion strains, locus YOR001W, strain rrp6, stronger effect = lower value 0.764 and 0.819 | S. cerevisiae deletion strains, locus YOR061W, strain CKA2, stronger effect = lower value 0.653 and 0.79 | S. cerevisiae deletion strains, locus YOR069W, strain VPS5, stronger effect = lower value 0.799 and 0.9 | S. cerevisiae deletion strains, locus YOR070C, strain gyp1, stronger effect = lower value 0.893 and 0.784 | S. cerevisiae deletion strains, locus YOR080W, strain dia2, stronger effect = lower value 0.755 and 0.812 | S. cerevisiae deletion strains, locus YOR083W, strain WHI5, stronger effect = lower value 0.806 and 0.808 | S. cerevisiae deletion strains, locus YOR106W, strain vam3, stronger effect = lower value 0.537 and 0.567 | S. cerevisiae deletion strains, locus YOR265W, strain rbl2, stronger effect = lower value 0.808 and 0.842 | S. cerevisiae deletion strains, locus YOR270C, strain vph1, stronger effect = lower value 0.231 and 0.311 | S. cerevisiae deletion strains, locus YOR290C, strain snf2, stronger effect = lower value 0.525 and 0.627 | S. cerevisiae deletion strains, locus YPL051W, strain arl3, stronger effect = lower value 0.51 and 0.436 | S. cerevisiae deletion strains, locus YPL078C, strain atp4, stronger effect = lower value 0.715 and 0.778 | S. cerevisiae strains, strain wild type, stronger effect = lower value 0.809
0.892 (inactive) and 0.886 (active): S. cerevisiae deletion strains, locus YNL248C, strain rpa49, stronger effect = lower value
0.354 (active) and 0.699 (inactive): S. cerevisiae deletion strains, locus YMR307W, strain GAS1, stronger effect = lower value
0.708 (active) and 0.956 (inactive): S. cerevisiae deletion strains, locus YLR371W, strain rom2, stronger effect = lower value
0.86 (active) and 0.906 (inactive): S. cerevisiae deletion strains, strain wtn01, stronger effect = lower value
0.855 (active) and 0.958 (inactive): S. cerevisiae deletion strains, locus YML032C, strain rad52, stronger effect = lower value
0.878 (active) and 0.941 (inactive): S. cerevisiae deletion strains, locus YMR129W, stronger effect = lower value
0.545 (active) and 0.811 (inactive): S. cerevisiae deletion strains, locus YLR342W, strain FKS1 (second series), stronger effect = lower value
0.798 (active) and 0.905 (inactive): S. cerevisiae deletion strains, locus YPL106C, strain sse1, stronger effect = lower value
0.846 (active) and 0.936 (inactive): S. cerevisiae deletion strains, locus YPL240C, strain hsp82, stronger effect = lower value
0.56 (active) and 0.883 (inactive): S. cerevisiae deletion strains, locus YNL128W, strain TEP1, stronger effect = lower value
0.92 (active) and 0.959 (inactive): S. cerevisiae deletion strains, locus YLL041C, strain sdh2, stronger effect = lower value
0.486 (active) and 0.903 (inactive): S. cerevisiae deletion strains, locus YLR418C, strain cdc73, stronger effect = lower value
0.888 (active) and 0.949 (inactive): S. cerevisiae deletion strains, locus YKR026C, strain gcn3, stronger effect = lower value
0.202 (active) and 0.679 (inactive): S. cerevisiae deletion strains, locus YLR039C, strain RIC1, stronger effect = lower value
0.928 (active) and 0.994 (inactive): S. cerevisiae deletion strains, locus YML124C, strain tub3, stronger effect = lower value
0.842 (active) and 0.958 (inactive): S. cerevisiae deletion strains, locus YPR167C, strain met16, stronger effect = lower value
0.804 (active) and 0.984 (inactive): S. cerevisiae deletion strains, locus YNL307C, strain MCK1, stronger effect = lower value
0.207 (active) and 0.653 (inactive): S. cerevisiae deletion strains, locus YLR262C, strain YPT6, stronger effect = lower value
inactive: S. cerevisiae deletion strains, locus YJR066W, strain TOR1, stronger effect = lower value 0.993 | S. cerevisiae deletion strains, locus YJR075W, strain HOC1, stronger effect = lower value 0.907 | S. cerevisiae deletion strains, locus YKL068W, stronger effect = lower value 1.04 | S. cerevisiae deletion strains, locus YKR091W, strain srl3, stronger effect = lower value 0.935 and 0.943 | S. cerevisiae deletion strains, locus YLR102C, strain apc9, stronger effect = lower value 0.992 and 1.01 | S. cerevisiae deletion strains, locus YLR113W, strain HOG1, stronger effect = lower value 0.952 | S. cerevisiae deletion strains, locus YMR078C, strain ctf18, stronger effect = lower value 0.974 and 0.987 | S. cerevisiae deletion strains, locus YNL183C, strain NPR1, stronger effect = lower value 0.984 | S. cerevisiae deletion strains, locus YNL250W, strain rad50, stronger effect = lower value 0.961 and 0.957 | S. cerevisiae deletion strains, locus YNL271C, strain bni1, stronger effect = lower value 0.969 and 0.96 | S. cerevisiae deletion strains, locus YNL298W, strain CLA4, stronger effect = lower value 0.959 and 0.985 | S. cerevisiae deletion strains, locus YOL012C, strain htz1 0.315 and 0.44 | S. cerevisiae deletion strains, locus YOR136W, strain idh2, stronger effect = lower value 0.969 and 0.986 | S. cerevisiae deletion strains, locus YOR231W, strain MKK1, stronger effect = lower value 1.01 | S. cerevisiae deletion strains, locus YOR316C, strain cot1, stronger effect = lower value 0.967 and 1 | S. cerevisiae deletion strains, locus YPL256C, strain CLN2, stronger effect = lower value 0.973 | S. cerevisiae deletion strains, locus YPR119W, strain clb2, stronger effect = lower value 0.983 and 1.02 | S. cerevisiae deletion strains, locus YPR141C, strain kar3, stronger effect = lower value 0.984 and 0.991 | S. cerevisiae deletion strains, locus YPR163C, strain tif3, stronger effect = lower value 0.932 and 1.02
0.859 (active) and 0.978 (inactive): S. cerevisiae deletion strains, locus YOR144C, strain elg1, stronger effect = lower value
0.912 (active) and 0.957 (inactive): S. cerevisiae deletion strains, locus YPL241C, strain CIN2, stronger effect = lower value
0.872 (active) and 0.991 (inactive): S. cerevisiae deletion strains, locus YOL147C, strain pex11, stronger effect = lower value
